# Assay results reported in PubChem BioAssay AID1159580 (chemical genetic matrix, 2015).
# About 2,000 (36%) of roughly 5,500 compounds were called active. Another 18% or so got no clear call; they are omitted. This is one part of the list. A number with no mark means an inactive call. No stated cut-off is given here; in the data, active means normalized growth mostly below about 0.91 (no sharp cut-off); inconclusive means no clear call, values can overlap the other calls; inactive means mostly above about 0.92.
# Experiment: chemical genetic growth profiling, strain panel (AID 1159580);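 further: tested at 20 µM; growth read once vehicle control cultures reached saturation at 30 °C; 1 = growth at the plate median or of vehicle wells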
# Conditions: growth OD
# [1] = S. cerevisiae deletion strains, locus YAL013W, strain DEP1, stronger effect = lower value
# [2] = S. cerevisiae deletion strains, locus YBR229C, strain ROT2, stronger effect = lower value
# [3] = S. cerevisiae deletion strains, locus YDL101C, strain DUN1, stronger effect = lower value
# [4] = S. cerevisiae deletion strains, locus YDL134C, strain PPH21, stronger effect = lower value
# [5] = S. cerevisiae deletion strains, locus YDR150W, strain NUM1, stronger effect = lower value
# [6] = S. cerevisiae deletion strains, locus YEL061C, strain CIN8, stronger effect = lower value
# [7] = S. cerevisiae deletion strains, locus YGR078C, strain PAC10, stronger effect = lower value
# [8] = S. cerevisiae deletion strains, locus YHR030C, strain SLT2, stronger effect = lower value
# [9] = S. cerevisiae deletion strains, locus YHR087W, strain rtc3, stronger effect = lower value
# [10] = S. cerevisiae deletion strains, locus YJR043C, strain POL32, stronger effect = lower value
# [11] = S. cerevisiae deletion strains, locus YJR075W, strain HOC1, stronger effect = lower value
# [12] = S. cerevisiae deletion strains, locus YKL190W, strain CNB1, stronger effect = lower value
# [13] = S. cerevisiae deletion strains, locus YLR039C, strain RIC1, stronger effect = lower value
# [14] = S. cerevisiae deletion strains, locus YLR058C, strain SHM2 (second series), stronger effect = lower value
# [15] = S. cerevisiae deletion strains, locus YLR085C, strain ARP6, stronger effect = lower value
# [16] = S. cerevisiae deletion strains, locus YLR262C, strain YPT6, stronger effect = lower value
# [17] = S. cerevisiae deletion strains, locus YML094W, strain GIM5, stronger effect = lower value
# [18] = S. cerevisiae deletion strains, locus YMR219W, strain ESC1, stronger effect = lower value
# [19] = S. cerevisiae deletion strains, locus YMR263W, strain SAP30, stronger effect = lower value
# [20] = S. cerevisiae deletion strains, locus YNL153C, strain GIM3, stronger effect = lower value
# [21] = S. cerevisiae deletion strains, locus YNL298W, strain CLA4 (second series), stronger effect = lower value
# [22] = S. cerevisiae deletion strains, locus YNL322C, strain KRE1, stronger effect = lower value
# [23] = S. cerevisiae deletion strains, locus YNR030W, strain Alg12, stronger effect = lower value
# [24] = S. cerevisiae deletion strains, locus YOL006C, strain TOP1, stronger effect = lower value
# [25] = S. cerevisiae deletion strains, locus YPL055C, strain LGE1, stronger effect = lower value
# [26] = S. cerevisiae deletion strains, locus YPL241C, strain CIN2, stronger effect = lower value
# [27] = S. cerevisiae deletion strains, locus YPR135W, strain CTF4, stronger effect = lower value
# [28] = S. cerevisiae deletion strains, locus YCL061C, strain MRC1, stronger effect = lower value
# [29] = S. cerevisiae deletion strains, locus YJL187C, strain SWE1, stronger effect = lower value
# [30] = S. cerevisiae deletion strains, locus YMR307W, strain GAS1, stronger effect = lower value
# [31] = S. cerevisiae strains, strain wild type, stronger effect = lower value
# [32] = S. cerevisiae deletion strains, locus YGR229C, strain SMI1, stronger effect = lower value
smiles,measurement,setting,value
Cc1c(Br)sc2ccc(Cl)cc12,normalized growth,[1],0.987
same,normalized growth,[2],0.936
same,normalized growth,[3],0.96
same,normalized growth,[4],0.849 (active)
same,normalized growth,[5],1.03
same,normalized growth,[6],0.909
same,normalized growth,[7],0.952
same,normalized growth,[8],0.294 (active)
same,normalized growth,[9],0.963
same,normalized growth,[10],1.05
same,normalized growth,[11],0.955
same,normalized growth,[12],0.959
same,normalized growth,[13],0.733 (active)
same,normalized growth,[14],0.952
same,normalized growth,[15],0.708 (active)
same,normalized growth,[16],0.709 (active)
same,normalized growth,[17],0.864 (active)
same,normalized growth,[18],0.948
same,normalized growth,[19],0.99
same,normalized growth,[20],0.98
same,normalized growth,[21],0.782 (active)
same,normalized growth,[22],0.976
same,normalized growth,[23],0.926
same,normalized growth,[24],0.891
same,normalized growth,[25],1.04
same,normalized growth,[26],0.939
same,normalized growth,[27],0.953
Cc1csc2ccc(Cl)cc12,normalized growth,[1],0.994
same,normalized growth,[2],0.998
same,normalized growth,[28],1.01
same,normalized growth,[3],1.02
same,normalized growth,[5],0.993
same,normalized growth,[6],1.01
same,normalized growth,[7],0.998
same,normalized growth,[8],1.07
same,normalized growth,[9],0.999
same,normalized growth,[29],1.02
same,normalized growth,[10],1
same,normalized growth,[11],0.98
same,normalized growth,[12],1.01
same,normalized growth,[13],1.07
same,normalized growth,[14],1
same,normalized growth,[15],1.03
same,normalized growth,[16],1.04
same,normalized growth,[17],1.01
same,normalized growth,[18],1
same,normalized growth,[19],1.01
same,normalized growth,[30],1.07
same,normalized growth,[20],1.02
same,normalized growth,[21],1.06
same,normalized growth,[22],1.01
same,normalized growth,[23],1.03
same,normalized growth,[25],0.996
same,normalized growth,[26],1.02
same,normalized growth,[27],1
same,normalized growth,[31],1.01
NC(N)=[N+]1CCc2ccccc2C1,normalized growth,"S. cerevisiae deletion strains, locus YAL040C, strain CLN3, stronger effect = lower value",0.966
same,normalized growth,"S. cerevisiae deletion strains, locus YCL061C, strain MRC1 (second series), stronger effect = lower value",0.989
same,normalized growth,[5],1
same,normalized growth,"S. cerevisiae deletion strains, locus YDR363W, strain ESC2, stronger effect = lower value",0.904
same,normalized growth,"S. cerevisiae deletion strains, locus YER002W, strain NOP16, stronger effect = lower value",0.982
same,normalized growth,[32],0.962
same,normalized growth,[19],0.988
same,normalized growth,[30],1
same,normalized growth,"S. cerevisiae deletion strains, locus YNL128W, strain TEP1, stronger effect = lower value",0.992
same,normalized growth,[20],1
same,normalized growth,"S. cerevisiae deletion strains, locus YNL175C, strain NOP13, stronger effect = lower value",0.991
same,normalized growth,"S. cerevisiae deletion strains, locus YNL197C, strain WHI3, stronger effect = lower value",0.984
same,normalized growth,"S. cerevisiae deletion strains, locus YNL224C, strain SQS1, stronger effect = lower value",1.01
same,normalized growth,[22],0.972
same,normalized growth,"S. cerevisiae deletion strains, locus YOR083W, strain WHI5 (second series), stronger effect = lower value",0.969
same,normalized growth,[25],0.944
COc1cc(OC)nc(N)n1,normalized growth,[1],1.02
same,normalized growth,[2],0.958
same,normalized growth,[28],1.03
same,normalized growth,[3],1.04
same,normalized growth,[5],1.03
same,normalized growth,[6],1
same,normalized growth,[7],1.03
same,normalized growth,[32],0.979
same,normalized growth,[8],1.06
same,normalized growth,[9],0.974
same,normalized growth,[29],1.02
same,normalized growth,[10],1.06
same,normalized growth,[11],1.01
same,normalized growth,[12],0.992
same,normalized growth,[13],0.946
same,normalized growth,[14],0.991
same,normalized growth,[15],0.949
same,normalized growth,[16],0.96
same,normalized growth,[17],0.986
same,normalized growth,[18],0.98
same,normalized growth,[19],1.02
same,normalized growth,[20],1.02
same,normalized growth,[21],0.99
same,normalized growth,[22],0.988
same,normalized growth,[23],0.999
same,normalized growth,[24],1.01
same,normalized growth,[25],1.02
same,normalized growth,[26],1.02
same,normalized growth,[27],1.06
same,normalized growth,[31],0.985
O=C1ON=C(c2ccccc2)/C1=C/c1ccc(Cl)cc1,normalized growth,[1],0.174 (active)
same,normalized growth,[2],0.145 (active)
same,normalized growth,[3],0.203 (active)
same,normalized growth,[4],0.77 (active)
same,normalized growth,[6],0.637 (active)
same,normalized growth,[7],0.138 (active)
same,normalized growth,[8],0.16 (active)
same,normalized growth,[9],0.172 (active)
same,normalized growth,[10],0.198 (active)
same,normalized growth,[11],0.129 (active)
same,normalized growth,[12],0.523 (active)
same,normalized growth,[13],0.782 (active)
same,normalized growth,[14],0.311 (active)
same,normalized growth,[15],0.297 (active)
same,normalized growth,[16],0.834
same,normalized growth,[17],0.584 (active)
same,normalized growth,[18],0.172 (active)
same,normalized growth,[20],0.105 (active)
same,normalized growth,[21],0.481 (active)
same,normalized growth,[22],0.472 (active)
same,normalized growth,[23],0.462 (active)
same,normalized growth,[25],0.11 (active)
same,normalized growth,[26],0.331 (active)
same,normalized growth,[27],0.294 (active)
